The source of these data is PubChem BioAssay AID686979 (National Center for Advancing Translational Sciences (NCATS), 2013).

The whole screen tested about 420,000 compounds, of which about 50,000 (12%) were called active. Roughly 26% stayed inconclusive and do not appear here. Only a selection was taken, and actives are over-represented in it overall. Unmarked numbers belong to inactive results. The call rests on the fitted dose curve; in most records, active means well fitted inhibition curve with a large enough effect; inconclusive means small, poorly fitted or top-dose-only effect; inactive means flat fitted curve, though single readings scatter.
On the % scale 0 is the no-effect control and ±100 the full control effect; potency means the concentration at half of the fitted maximal effect.

The assay in a line: qHTS for Inhibitors of human tyrosyl-DNA phosphodiesterase 1 (TDP1): qHTS in cells in presence of CPT. Further: nearly all actives have a fitted effect of over 55% in size. Particulars: chicken DT40 Tdp1-/-;hTDP1 cells + 20 nM CPT, ATP luminescence, 48 h; series mostly up to 46.2 µM; activity change, negative = growth inhibition: at the top concentration. Put shortly: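 Chicken DT40 Tdp1-/- cells complemented with human TDP1, 400 cells/well, exposed to compounds plus 20 nM camptothecin for at least 48 h at 37 C; viability read as ATP content by CellTiter-Glo luminescence.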
In general terms: qHTS replaces the single test concentration by a dilution series.
Turning to `COc1ccc(N(C(=O)c2snc(C(N)=O)c2N)C(C(=O)NC2CCCC2)c2ccco2)cc1OC` (stereo not drawn), the “activity change, negative = growth inhibition” value was 5.11%.

Regarding `Cc1cnc(NC(=O)CSc2nnc(C)s2)s1`, the “activity change, negative = growth inhibition” value is -12.2%.

With `O=C(N[C@H]1C/C=C\C(c2ccc(F)cc2)N(Cc2ccccc2)C(=O)C1)OCC1c2ccccc2-c2ccccc21` (stereo partly drawn), the Potency was 18.4 µM (active).

On to `Cc1ccc(C)c(Oc2c(C(F)(F)F)oc3c(CN4CCN(C)CC4)c(O)ccc3c2=O)c1`, for which the Potency was 23.1 µM (active).

Take `Fc1ccc(/C=N/Nc2nc(-c3cccnc3)nc3ccccc23)cc1`: the Potency was 20.6 µM (active).

For `CCN(CC)S(=O)(=O)c1ccc2c(c1)nc(CN(C)C(=O)Nc1ccc(Cl)cc1)n2C`, the Potency is 18.4 µM (active).

Take `COc1ccc(CCOC(=O)CNC(=O)c2ccc(Cl)cc2Cl)cc1`: the “activity change, negative = growth inhibition” value is 2.02%.

As for `CC1C(=O)Nc2ccccc2N1C(=O)c1ccc(F)cc1F` (stereo not drawn), the “activity change, negative = growth inhibition” value is -6.81%.

`CC1(C(=O)NS(=O)(=O)c2ccc(C#N)cc2)CCN1C(=O)CC1CCCC1` (stereo not drawn): the “activity change, negative = growth inhibition” value is -5.1%.

`CCN(CC)CC(=O)Nc1nn(-c2ccccc2)nc1C(N)=O`: the “activity change, negative = growth inhibition” value was -6.91%.

For `c1ccc2c(NC3C4CC5CC(C4)CC3C5)nc(N3CCOCC3)nc2c1` (stereo not drawn), the Potency was 10.3 µM (active).

`O=C(CCC(=O)Nc1ccccc1)N/N=C/c1ccccc1F`: the “activity change, negative = growth inhibition” value was 15.4%.

As for `CCN1CN(Cc2ccccc2)CNC1=S`, the “activity change, negative = growth inhibition” value was -9.4%.

For `CCCCOc1ccc(C(C)(O)CCN2CCOCC2)cc1` (stereo not drawn), the “activity change, negative = growth inhibition” value is 7.6%.

Take `CC1C(=O)N(Cc2cn(CC3CCCCC3)nn2)CCS(=O)(=O)N1Cc1ccc(-c2cccc(N(C)C)c2)cc1` (stereo not drawn): the Potency was 4.61 µM (active).

Turning to `O=C(NCCO)c1cccc(-c2cccc3nccn23)c1`, the “activity change, negative = growth inhibition” value is 8.69%.

For `CC(=O)c1ccc(NC(c2ccc(F)cc2)c2nnc(-c3ccccc3)o2)cc1` (stereo not drawn), the Potency was 9.2 µM (active).

Turning to `COc1ccc(C(=O)CN2C(=O)NC(C)(c3ccc(C)cc3)C2=O)cc1OC` (stereo not drawn), the “activity change, negative = growth inhibition” value is -22.9%.

On to `O=C(c1ccccc1)c1cc(-c2ccccn2)c(N2CCOCC2)s1`, for which the “activity change, negative = growth inhibition” value was -16.3%.

With `Cc1cccc(C)c1NC(=O)CN1CCN(c2ccc(F)cc2)CC1`, the Potency is 14.6 µM (active).

As to `COc1ccc(Br)c2c1C(=O)CC2`, the “activity change, negative = growth inhibition” value was 5.78%.

Turning to `CCNC(=O)c1cnn(-c2ccccc2)c1-c1ccccc1`, the “activity change, negative = growth inhibition” value is -25.6%.

In the case of `CCSc1nc2sc3c(c2c(=O)[nH]1)CC(C)(C)OC3`, the “activity change, negative = growth inhibition” value was -6.76%.

`NC(=O)N1CCCC1C(=O)Nc1ccc(Cl)c(Cl)c1` (stereo not drawn): the “activity change, negative = growth inhibition” value is -26.9%.

Take `O=C(O)C1=C(C(=O)O)C2CCC1C2`: the “activity change, negative = growth inhibition” value was 0.326%.

Regarding `O=C1CCC/C=C\C[C@@H](CC(=O)N(CCO)Cc2ccccc2)C(=O)NCCO1`, the “activity change, negative = growth inhibition” value is -3.1%.

As for `CCOC(=O)C1CCN(C(=O)COc2cc(C)c(Br)c(C)c2)CC1`, the “activity change, negative = growth inhibition” value was -20.6%.

With `CC(=O)c1nnn(-c2ccc(Cl)cc2C#N)c1C`, the “activity change, negative = growth inhibition” value was 0%.

For the compound `CCN(CC)C(=O)C1CCCN(Cc2cccc(Cl)c2)C1` (stereo not drawn), the “activity change, negative = growth inhibition” value was -27.2%.

On to `COCC(C)NC(=O)CSc1nc2nn(-c3ccccc3)c(=O)c-2c2n1CCCCC2` (stereo not drawn), for which the “activity change, negative = growth inhibition” value is 2.87%.

As for `COCCNc1nc(NCc2ccc(NC(C)=O)cc2)c2sccc2n1`, the “activity change, negative = growth inhibition” value was 9.84%.

For the compound `Cc1occc1C(=O)Nc1nnc(-c2ccncc2)s1`, the “activity change, negative = growth inhibition” value is 10.3%.

Regarding `O=C(CN1CCCSc2ccccc21)N1CCN(S(=O)(=O)c2cccc(F)c2)CC1`, the Potency was 16.4 µM (active).

Turning to `O=C(Nc1cc2c3c(c1)C1CCCC1CN3CC1CCCC21)c1ccc([N+](=O)[O-])cc1` (stereo not drawn), the “activity change, negative = growth inhibition” value was -17.6%.

Turning to `Cc1ccc(-n2c(Cc3cccs3)nnc2SCC(=O)OC(C)C)cc1`, the “activity change, negative = growth inhibition” value is 1.44%.

In the case of `O=C(O)c1ccc(NC(=O)c2ccc(COc3ccc(Cl)cc3)o2)cc1`, the “activity change, negative = growth inhibition” value was -22.3%.

On to `N#CCSc1nc(-c2ccccc2)nc2ccc(F)cc12`, for which the “activity change, negative = growth inhibition” value was -12%.

As to `CC(=O)NCC(=O)NC1CCCc2c1cnn2-c1ccccc1F` (stereo not drawn), the “activity change, negative = growth inhibition” value was -4.57%.

Consider `Cc1ccc(OCC(=O)Nc2ccc3oc(=O)ccc3c2)cc1C`, for which the “activity change, negative = growth inhibition” value was -0.987%.

For the compound `COc1ncc2nc(-c3ccc(Cl)cc3)c(=O)n(-c3ccccc3)c2n1`, the “activity change, negative = growth inhibition” value was 29%.

For `CCCCSc1ncnc2c1sc1nc(N3CCOCC3)c3c(c12)CCCC3`, the “activity change, negative = growth inhibition” value is -0.216%.

Turning to `CC(C)NC(=O)N1Cc2cc(C(=O)NCC(F)(F)F)nc(-c3cccc(-c4cc5ccccc5o4)c3)c2[C@@H]1CCO`, the Potency is 18.4 µM (active).

As to `CNC[C@H]1Oc2c(NC(=O)C3CCCCC3)cccc2C(=O)N([C@H](C)CO)C[C@@H]1C`, the “activity change, negative = growth inhibition” value is 11.7%.

As to `CCOc1ccc(/C=C(\C#N)c2nc3ccccc3c(=O)[nH]2)cc1OC`, the “activity change, negative = growth inhibition” value was -12.3%.

Consider `C=CCCC(=O)Nc1nc(C)c(-c2csc(Nc3ccc(Cl)cc3)n2)s1`, for which the Potency was 11.6 µM (active).

Turning to `O=C(CCN1C(=O)c2ccccc2C1=O)Nc1cccc(F)c1`, the “activity change, negative = growth inhibition” value is -3.34%.

As to `C=CC(C1=CC(=O)C=CC1=O)c1ccc(O)cc1` (stereo not drawn), the Potency is 1.64 µM (active).

On to `COc1ccc(CN2C(=O)C(CC(=O)NC3CCCCC3)CC(C(=O)N3CCOCC3)=C2C)cc1` (stereo not drawn), for which the “activity change, negative = growth inhibition” value is -10.3%.

On to `COc1cccc(NC(=O)NCCN2CCCCC2)c1`, for which the “activity change, negative = growth inhibition” value is -17.9%.

Turning to `Nc1nc(SCC(=O)Nc2ccc(Cl)c([N+](=O)[O-])c2)n[nH]1`, the “activity change, negative = growth inhibition” value was -16.2%.

On to `CCc1ccc(N(CC(=O)Nc2sc3c(c2C(=O)OC)CCCC3)S(C)(=O)=O)cc1`, for which the Potency was 23.1 µM (active).

Regarding `Cc1cc(C)cc(C(=O)NCCN2CCOCC2)c1`, the “activity change, negative = growth inhibition” value was 0.936%.

With `Cc1cccc(NC(=O)NC(=S)NC(=O)c2ccccc2)c1`, the Potency is 8.2 µM (active).

As to `OCC[C@H]1C[C@H](O)[C@@H](O)[C@]2(Cc3ccccc3CO2)O1`, the “activity change, negative = growth inhibition” value is -17%.

In the case of `NS(=O)(=O)c1cccc(NC(=O)COC(=O)/C=C/c2ccco2)c1`, the “activity change, negative = growth inhibition” value is 1.47%.

As for `Cc1nc(Nc2ccccc2C)c2cnn(C)c2n1`, the “activity change, negative = growth inhibition” value was 10.9%.

Turning to `N[C@@H](Cc1ccccc1)C(=O)N1CCC(C(=O)NCC(=O)Nc2ccc(F)cc2)CC1`, the “activity change, negative = growth inhibition” value was 0.464%.

With `Cc1ccccc1NC(=O)CSc1ccc2nnc(-c3ccccn3)n2n1`, the “activity change, negative = growth inhibition” value was -15.4%.

With `Clc1ccc(CN2CCCCCC2)cc1Cl`, the “activity change, negative = growth inhibition” value was -1.23%.

`O=C1C(c2ccccn2)=[N+]([O-])c2ccccc21`: the “activity change, negative = growth inhibition” value is -28.8%.

With `CCOC(=O)c1cn(CC)c2cc(F)c(F)cc2c1=O`, the “activity change, negative = growth inhibition” value was 1.13%.

Consider `OCC[C@H]1C[C@@H](O)[C@H](O)[C@]2(OCCCc3ccccc32)O1`, for which the “activity change, negative = growth inhibition” value is -25.4%.

For `CC[n+]1c(C)n(-c2ccccc2)c2ccc(NC(C)=O)cc21`, the Potency is 6.51 µM (active).

`O=C(O)C1CCCCC1C(=O)N1CCN(S(=O)(=O)c2ccc(F)cc2)CC1` (stereo not drawn): the “activity change, negative = growth inhibition” value is 12.7%.

On to `CCCc1c(C(=O)N/N=C(\C)CCc2ccc(OC)cc2)nnn1-c1nonc1N`, for which the “activity change, negative = growth inhibition” value was -9%.

As for `Cc1cc(S(=O)(=O)NCC(C)C)ccc1OCC(=O)NC1CC1`, the “activity change, negative = growth inhibition” value is -1.97%.

Consider `N#CCc1c(C#N)c(N)nc(N2CCCC2)c1C#N`, for which the “activity change, negative = growth inhibition” value is 15.6%.

Consider `CCCN(CCC)S(=O)(=O)c1ccc(C(=O)NNC(=O)c2cc(OC)c(OC)c(OC)c2)cc1`, for which the “activity change, negative = growth inhibition” value was 0.53%.
